Test results: paper PMC7862700, “An all-to-all approach to the identification of sequence-specific readers for epigenetic DNA modifications on cytosine”

Columns and labels:
Experiment in all cases: DAPPL (digital affinity profiling via proximity ligation, sequencing); 10 mM Tris-HCl pH 7.5, 50 mM NaCl, 1 mM DTT, 4% glycerol, room temperature, 30 min; GST-TFs on glutathione beads, 16-mer random dsDNA library, 0.1% formaldehyde crosslink after washing; high values mean tight binding
Details in all cases: protein: recombinant; tags: N-terminal GST; dsDNA, one strand shown
FEV = molecular target: T1, FEV (Homo sapiens, UniProt Q99581 1-238)
T1 sequence: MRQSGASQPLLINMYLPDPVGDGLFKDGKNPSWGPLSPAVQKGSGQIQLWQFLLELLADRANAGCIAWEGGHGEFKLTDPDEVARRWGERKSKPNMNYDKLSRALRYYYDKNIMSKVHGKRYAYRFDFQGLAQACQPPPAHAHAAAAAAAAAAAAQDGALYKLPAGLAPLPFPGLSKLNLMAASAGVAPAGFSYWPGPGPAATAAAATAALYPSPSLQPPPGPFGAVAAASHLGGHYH
Outline: (§1)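 Beads coated with glutathione captured GST-fused human transcription factors that had been expressed in yeast, and the factors were then given DNA barcodes and pooled with a tag-only sample. The pools were incubated with 200 nmole of a random double-stranded 16-mer DNA library in Tris/NaCl/DTT/glycerol buffer for 30 min at room temperature, washed, crosslinked with 0.1% formaldehyde and proximity-ligated with BsaI/T4 ligase at 37 °C for 1 h. PCR amplification and Illumina NextSeq500 sequencing came last. Binding signal is each hexamer's read frequency for a factor divided by its frequency for the tag-only sample.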

ETV5 = ETV5 (Homo sapiens, UniProt P41161 1-510)
ETV5, sequence (P41161 whole entry): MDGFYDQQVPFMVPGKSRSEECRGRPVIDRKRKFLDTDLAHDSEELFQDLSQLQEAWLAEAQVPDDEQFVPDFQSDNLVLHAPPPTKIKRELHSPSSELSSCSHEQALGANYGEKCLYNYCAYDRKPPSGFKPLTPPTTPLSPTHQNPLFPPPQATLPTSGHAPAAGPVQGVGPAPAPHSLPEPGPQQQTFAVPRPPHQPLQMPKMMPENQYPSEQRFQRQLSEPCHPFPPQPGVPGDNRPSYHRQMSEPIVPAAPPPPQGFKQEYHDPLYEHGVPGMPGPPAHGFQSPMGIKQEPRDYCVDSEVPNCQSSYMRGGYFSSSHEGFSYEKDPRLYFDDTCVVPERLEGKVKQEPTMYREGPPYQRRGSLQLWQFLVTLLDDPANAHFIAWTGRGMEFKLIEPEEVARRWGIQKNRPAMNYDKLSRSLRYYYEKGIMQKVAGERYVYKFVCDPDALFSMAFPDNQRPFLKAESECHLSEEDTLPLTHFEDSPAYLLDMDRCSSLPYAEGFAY
Outline: as §1

SPIC = molecular target: T2, SPIC (Homo sapiens, UniProt Q8N5J4 1-248)
T2 sequence: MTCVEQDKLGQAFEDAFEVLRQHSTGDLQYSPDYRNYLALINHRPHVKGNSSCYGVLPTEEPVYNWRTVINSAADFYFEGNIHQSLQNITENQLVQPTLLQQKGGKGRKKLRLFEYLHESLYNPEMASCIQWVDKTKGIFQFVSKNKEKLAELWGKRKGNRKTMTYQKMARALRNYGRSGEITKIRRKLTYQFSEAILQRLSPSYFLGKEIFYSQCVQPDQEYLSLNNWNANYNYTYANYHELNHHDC
Outline: as §1

ELF4 = ELF4 (Homo sapiens, UniProt Q99607 1-663)
ELF4, sequence (Q99607 whole entry): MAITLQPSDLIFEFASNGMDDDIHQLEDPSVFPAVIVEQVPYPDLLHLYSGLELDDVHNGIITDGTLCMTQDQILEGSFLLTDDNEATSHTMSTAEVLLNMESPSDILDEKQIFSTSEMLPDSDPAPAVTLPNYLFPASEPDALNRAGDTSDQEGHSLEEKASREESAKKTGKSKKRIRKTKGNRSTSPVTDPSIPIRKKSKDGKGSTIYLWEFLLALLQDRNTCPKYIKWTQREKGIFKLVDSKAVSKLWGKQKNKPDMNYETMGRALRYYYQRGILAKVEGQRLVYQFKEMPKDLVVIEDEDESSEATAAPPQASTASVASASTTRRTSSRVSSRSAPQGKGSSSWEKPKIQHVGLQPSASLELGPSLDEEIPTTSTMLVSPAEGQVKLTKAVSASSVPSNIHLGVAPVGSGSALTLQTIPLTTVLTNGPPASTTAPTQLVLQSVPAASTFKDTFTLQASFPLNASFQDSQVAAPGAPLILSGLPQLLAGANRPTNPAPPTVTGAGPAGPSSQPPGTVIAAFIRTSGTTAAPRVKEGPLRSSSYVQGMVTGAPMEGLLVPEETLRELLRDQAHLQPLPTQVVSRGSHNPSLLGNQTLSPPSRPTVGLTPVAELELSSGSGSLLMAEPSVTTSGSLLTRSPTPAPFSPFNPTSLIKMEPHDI
Outline: as §1

ELK4 = molecular target: T3, ELK4 (Homo sapiens, UniProt P28324-2 1-405)
T3 sequence: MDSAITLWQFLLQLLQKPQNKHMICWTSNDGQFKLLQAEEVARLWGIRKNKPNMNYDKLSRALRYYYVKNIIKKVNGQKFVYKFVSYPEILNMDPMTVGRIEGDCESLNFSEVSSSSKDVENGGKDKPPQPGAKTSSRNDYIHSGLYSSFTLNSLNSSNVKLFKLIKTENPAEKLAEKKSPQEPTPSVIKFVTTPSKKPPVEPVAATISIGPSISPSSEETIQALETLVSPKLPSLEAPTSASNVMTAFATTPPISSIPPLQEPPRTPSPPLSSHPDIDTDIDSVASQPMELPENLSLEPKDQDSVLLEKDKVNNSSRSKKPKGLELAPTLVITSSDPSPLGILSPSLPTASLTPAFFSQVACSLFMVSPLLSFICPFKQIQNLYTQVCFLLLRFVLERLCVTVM
Outline: as §1

ETV2 = molecular target: T4, ETV2 (Homo sapiens, UniProt O00321 1-342)
T4 sequence: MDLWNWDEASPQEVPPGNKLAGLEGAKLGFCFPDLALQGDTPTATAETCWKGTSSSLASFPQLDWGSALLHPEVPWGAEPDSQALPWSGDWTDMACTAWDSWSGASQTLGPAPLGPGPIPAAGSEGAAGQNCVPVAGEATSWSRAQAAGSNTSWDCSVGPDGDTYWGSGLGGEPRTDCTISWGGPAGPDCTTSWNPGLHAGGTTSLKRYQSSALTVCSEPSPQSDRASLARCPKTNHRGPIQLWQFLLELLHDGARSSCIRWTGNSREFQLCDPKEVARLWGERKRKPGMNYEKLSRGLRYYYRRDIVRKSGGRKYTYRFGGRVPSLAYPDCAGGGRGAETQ
Outline: as §1

ELF3 = molecular target: T5, ELF3 (Homo sapiens, UniProt P78545 1-371)
T5 sequence: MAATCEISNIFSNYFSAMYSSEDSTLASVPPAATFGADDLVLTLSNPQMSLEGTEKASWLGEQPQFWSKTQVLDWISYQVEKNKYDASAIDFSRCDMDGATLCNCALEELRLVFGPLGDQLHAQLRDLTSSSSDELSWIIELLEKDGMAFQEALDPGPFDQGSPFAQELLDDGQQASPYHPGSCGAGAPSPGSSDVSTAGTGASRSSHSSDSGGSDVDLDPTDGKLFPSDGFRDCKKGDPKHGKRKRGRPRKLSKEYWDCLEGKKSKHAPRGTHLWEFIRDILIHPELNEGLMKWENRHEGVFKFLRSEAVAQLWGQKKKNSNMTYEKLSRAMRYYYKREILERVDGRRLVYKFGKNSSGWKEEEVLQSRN
Outline: as §1

ETV1 = ETV1 (Homo sapiens, UniProt P50549 1-477)
ETV1, sequence (P50549 whole entry): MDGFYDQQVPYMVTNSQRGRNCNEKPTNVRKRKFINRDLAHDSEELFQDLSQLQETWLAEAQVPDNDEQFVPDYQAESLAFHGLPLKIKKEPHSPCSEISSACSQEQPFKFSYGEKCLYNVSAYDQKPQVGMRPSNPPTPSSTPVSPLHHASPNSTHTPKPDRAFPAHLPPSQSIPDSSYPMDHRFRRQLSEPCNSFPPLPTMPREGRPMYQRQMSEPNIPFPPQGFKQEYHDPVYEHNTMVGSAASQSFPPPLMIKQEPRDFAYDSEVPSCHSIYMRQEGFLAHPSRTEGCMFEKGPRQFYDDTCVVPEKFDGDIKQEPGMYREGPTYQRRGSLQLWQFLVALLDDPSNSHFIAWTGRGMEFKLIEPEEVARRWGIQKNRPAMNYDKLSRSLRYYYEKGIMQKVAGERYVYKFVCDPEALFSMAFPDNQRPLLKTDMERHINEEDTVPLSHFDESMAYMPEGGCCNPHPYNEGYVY
Outline: as §1

ERF = molecular target: T6, ERF (Homo sapiens, UniProt P50548 1-548)
T6 sequence: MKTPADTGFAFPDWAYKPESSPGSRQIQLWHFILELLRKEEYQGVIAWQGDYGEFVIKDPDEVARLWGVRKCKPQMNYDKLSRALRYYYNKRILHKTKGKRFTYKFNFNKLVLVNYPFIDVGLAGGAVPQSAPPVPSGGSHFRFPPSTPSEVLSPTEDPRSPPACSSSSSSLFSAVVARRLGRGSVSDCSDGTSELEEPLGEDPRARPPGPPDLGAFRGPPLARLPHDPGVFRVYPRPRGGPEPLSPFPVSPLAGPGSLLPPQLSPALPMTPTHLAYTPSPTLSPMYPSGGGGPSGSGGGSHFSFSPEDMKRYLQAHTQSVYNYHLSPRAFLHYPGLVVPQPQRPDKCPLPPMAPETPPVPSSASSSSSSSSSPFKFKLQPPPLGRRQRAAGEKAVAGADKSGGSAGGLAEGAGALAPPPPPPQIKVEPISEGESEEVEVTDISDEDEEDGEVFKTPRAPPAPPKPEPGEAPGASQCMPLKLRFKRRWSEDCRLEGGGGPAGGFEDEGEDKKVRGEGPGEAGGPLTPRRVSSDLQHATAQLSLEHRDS
Outline: as §1

ETV3L = molecular target: T7, ETV3L (Homo sapiens, UniProt Q6ZN32 1-361)
T7 sequence: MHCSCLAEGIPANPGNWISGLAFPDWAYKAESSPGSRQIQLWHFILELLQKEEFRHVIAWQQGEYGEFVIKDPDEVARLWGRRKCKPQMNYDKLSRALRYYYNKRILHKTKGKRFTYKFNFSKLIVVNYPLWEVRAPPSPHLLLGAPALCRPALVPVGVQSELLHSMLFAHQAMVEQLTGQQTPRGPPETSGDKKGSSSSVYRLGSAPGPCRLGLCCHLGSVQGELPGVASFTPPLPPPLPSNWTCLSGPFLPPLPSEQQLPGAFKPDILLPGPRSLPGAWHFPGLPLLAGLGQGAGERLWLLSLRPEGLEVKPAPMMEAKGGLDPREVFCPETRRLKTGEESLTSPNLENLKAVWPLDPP
Outline: as §1

ETS2 = molecular target: T8, ETS2 (Homo sapiens, UniProt P15036 1-469)
T8 sequence: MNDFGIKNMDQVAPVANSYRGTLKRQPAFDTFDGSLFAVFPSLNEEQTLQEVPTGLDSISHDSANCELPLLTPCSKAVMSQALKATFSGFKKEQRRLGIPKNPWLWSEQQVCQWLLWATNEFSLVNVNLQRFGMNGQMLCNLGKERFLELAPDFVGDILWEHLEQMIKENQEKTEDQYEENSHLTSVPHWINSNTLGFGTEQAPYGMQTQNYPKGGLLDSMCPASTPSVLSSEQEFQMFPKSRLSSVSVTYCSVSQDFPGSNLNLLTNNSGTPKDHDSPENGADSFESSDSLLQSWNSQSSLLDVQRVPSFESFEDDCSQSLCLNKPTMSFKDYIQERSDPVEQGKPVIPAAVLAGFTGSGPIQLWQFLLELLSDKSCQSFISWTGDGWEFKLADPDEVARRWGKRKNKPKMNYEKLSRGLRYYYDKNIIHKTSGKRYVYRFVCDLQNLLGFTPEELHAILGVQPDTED
Outline: as §1

SPDEF = molecular target: T9, SPDEF (Homo sapiens, UniProt O95238 1-335)
T9 sequence: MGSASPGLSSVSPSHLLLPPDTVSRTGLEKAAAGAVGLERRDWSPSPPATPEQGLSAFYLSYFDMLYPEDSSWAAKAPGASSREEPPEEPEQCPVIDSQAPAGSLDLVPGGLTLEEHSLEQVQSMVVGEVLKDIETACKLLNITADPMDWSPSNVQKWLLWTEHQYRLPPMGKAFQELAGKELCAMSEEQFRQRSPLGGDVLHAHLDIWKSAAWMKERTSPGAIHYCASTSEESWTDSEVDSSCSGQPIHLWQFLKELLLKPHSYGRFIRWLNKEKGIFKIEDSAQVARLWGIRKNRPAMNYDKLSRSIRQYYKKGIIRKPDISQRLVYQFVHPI
Outline: as §1

ETV7 = molecular target: T10, ETV7 (Homo sapiens, UniProt Q9Y603 1-341)
T10 sequence: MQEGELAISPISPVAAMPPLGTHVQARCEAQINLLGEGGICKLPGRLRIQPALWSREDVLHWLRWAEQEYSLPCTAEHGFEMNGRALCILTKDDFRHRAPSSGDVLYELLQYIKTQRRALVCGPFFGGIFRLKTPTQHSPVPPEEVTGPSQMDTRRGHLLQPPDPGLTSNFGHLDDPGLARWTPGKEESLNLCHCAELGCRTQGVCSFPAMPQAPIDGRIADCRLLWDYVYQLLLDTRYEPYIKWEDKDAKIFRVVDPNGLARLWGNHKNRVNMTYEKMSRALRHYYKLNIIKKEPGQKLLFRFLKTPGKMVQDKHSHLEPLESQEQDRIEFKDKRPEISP
Outline: as §1

ELF5 = molecular target: T11, ELF5 (Homo sapiens, UniProt Q9UKW6-2 1-255)
T11 sequence: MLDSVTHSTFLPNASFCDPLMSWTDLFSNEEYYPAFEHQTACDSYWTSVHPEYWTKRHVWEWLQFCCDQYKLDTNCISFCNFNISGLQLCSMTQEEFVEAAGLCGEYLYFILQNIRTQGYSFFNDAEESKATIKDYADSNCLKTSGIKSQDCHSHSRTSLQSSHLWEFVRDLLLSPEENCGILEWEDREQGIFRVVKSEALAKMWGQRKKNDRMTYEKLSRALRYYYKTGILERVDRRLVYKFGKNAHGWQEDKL
Outline: as §1

ETV3 = molecular target: T12, ETV3 (Homo sapiens, UniProt P41162-2 1-143)
T12 sequence: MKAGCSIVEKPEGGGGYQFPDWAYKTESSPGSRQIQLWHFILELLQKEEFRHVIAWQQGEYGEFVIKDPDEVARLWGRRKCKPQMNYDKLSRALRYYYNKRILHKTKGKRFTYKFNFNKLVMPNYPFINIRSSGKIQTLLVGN
Outline: as §1

ETV6 = ETV6 (Homo sapiens, UniProt P41212 1-452)
ETV6, sequence (P41212 whole entry): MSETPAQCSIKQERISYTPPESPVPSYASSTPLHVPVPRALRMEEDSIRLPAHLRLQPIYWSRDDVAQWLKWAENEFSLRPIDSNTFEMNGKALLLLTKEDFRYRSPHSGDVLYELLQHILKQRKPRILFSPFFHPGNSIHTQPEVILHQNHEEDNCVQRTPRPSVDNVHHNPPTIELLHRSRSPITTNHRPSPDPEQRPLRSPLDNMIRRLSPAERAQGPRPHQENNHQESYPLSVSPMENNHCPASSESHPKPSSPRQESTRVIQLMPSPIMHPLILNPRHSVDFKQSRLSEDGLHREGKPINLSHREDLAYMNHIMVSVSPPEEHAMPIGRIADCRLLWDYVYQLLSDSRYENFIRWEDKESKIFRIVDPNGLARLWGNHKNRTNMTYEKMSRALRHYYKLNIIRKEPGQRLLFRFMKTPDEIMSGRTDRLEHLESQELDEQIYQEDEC
Outline: as §1

CRX = CRX (Homo sapiens, UniProt O43186 1-299)
CRX, sequence (O43186 whole entry): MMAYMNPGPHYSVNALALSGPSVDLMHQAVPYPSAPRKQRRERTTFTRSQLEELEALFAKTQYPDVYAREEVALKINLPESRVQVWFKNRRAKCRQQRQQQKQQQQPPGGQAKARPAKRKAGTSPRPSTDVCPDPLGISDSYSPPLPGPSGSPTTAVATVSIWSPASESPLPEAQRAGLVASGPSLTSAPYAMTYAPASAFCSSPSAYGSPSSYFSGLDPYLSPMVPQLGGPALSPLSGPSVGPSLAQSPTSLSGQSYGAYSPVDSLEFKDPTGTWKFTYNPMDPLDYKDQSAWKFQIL
Outline: as §1

Sequence	binding signal (FEV)	binding signal (ETV5)	binding signal (SPIC)	binding signal (ELF4)	binding signal (ELK4)	binding signal (ETV2)	binding signal (ELF3)	binding signal (ETV1)	binding signal (ERF)	binding signal (ETV3L)	binding signal (ETS2)	binding signal (SPDEF)	binding signal (ETV7)	binding signal (ELF5)	binding signal (ETV3)	binding signal (ETV6)	binding signal (CRX)
CCGGAC	2.05 fold enrichment (6-mer frequency, TF over GST control)	1.57 fold enrichment (6-mer frequency, TF over GST control)	1.22 fold enrichment (6-mer frequency, TF over GST control)	1.44 fold enrichment (6-mer frequency, TF over GST control)	1.15 fold enrichment (6-mer frequency, TF over GST control)	1.39 fold enrichment (6-mer frequency, TF over GST control)	1.45 fold enrichment (6-mer frequency, TF over GST control)	1.53 fold enrichment (6-mer frequency, TF over GST control)	1.4 fold enrichment (6-mer frequency, TF over GST control)	1.48 fold enrichment (6-mer frequency, TF over GST control)	1.52 fold enrichment (6-mer frequency, TF over GST control)	2.1 fold enrichment (6-mer frequency, TF over GST control)	1.39 fold enrichment (6-mer frequency, TF over GST control)	1.77 fold enrichment (6-mer frequency, TF over GST control)	1.6 fold enrichment (6-mer frequency, TF over GST control)	1.41 fold enrichment (6-mer frequency, TF over GST control)	–
GGTCTA	1.06 fold enrichment (6-mer frequency, TF over GST control)	1.11 fold enrichment (6-mer frequency, TF over GST control)	1.09 fold enrichment (6-mer frequency, TF over GST control)	1.11 fold enrichment (6-mer frequency, TF over GST control)	1.04 fold enrichment (6-mer frequency, TF over GST control)	1.06 fold enrichment (6-mer frequency, TF over GST control)	1.01 fold enrichment (6-mer frequency, TF over GST control)	1.05 fold enrichment (6-mer frequency, TF over GST control)	1.07 fold enrichment (6-mer frequency, TF over GST control)	1.11 fold enrichment (6-mer frequency, TF over GST control)	1.05 fold enrichment (6-mer frequency, TF over GST control)	1.08 fold enrichment (6-mer frequency, TF over GST control)	–	1.04 fold enrichment (6-mer frequency, TF over GST control)	1.05 fold enrichment (6-mer frequency, TF over GST control)	1.04 fold enrichment (6-mer frequency, TF over GST control)	1.01 fold enrichment (6-mer frequency, TF over GST control)
